# In the supplement of paper PMC8728848:
# This is one part of a sample in which the strongest signals are shown more often than they occur.
# B1: Gal 9 (Homo sapiens), O00182 (protein)
# chain: MAFSGSQAPYLSPAVPFSGTIQGGLQDGLQITVNGTVLSSSGTRFAVNFQTGFSGNDIAFHFNPRFEDGGYVVCNTRQNGSWGPEERKTHMPFQKGMPFDLCFLVQSSDFKVMVNGILFVQYFHRVPFHRVDTISVNGSVQLSYISFQNPRTVPVQPAFSTVPFSQPVCFPPRPRGRRQKPPGVWPANPAPITQTVIHTVQSAPGQMFSTPAIPPMMYPHPAYPMPFITTILGGLYPSKSILLSGTVLPSAQRFHINLCSGNHIAFHLNPRFDENAVVRNTQIDNSWGSEERSLPRKMPFVRGQSFSVWILCEAHCLKVAVDGQHLFEYYHRLRNLPTINRLEVGGDIQLTHVQT
# How the values were obtained:
# Experiment in all cases: glycan array binding signal (z-score within array); higher = stronger binding
# Conditions in all cases: glycan notation: IUPAC condensed, linker removed
# [1] = target: Fuc(a1-2)Gal(b1-3)GalNAc(a1-3)[Fuc(a1-2)]Gal(b1-4)Glc
# How it was run: (§1)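 The binding signal is a Z-score computed within each array. Data were drawn from 3228 arrays in the Consortium for Functional Glycomics database, restricted to those with a known protein sequence. Scores were averaged over arrays of the same protein sequence at different concentrations or buffers, and over linkers, and negative values can be taken as non-binding.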
# [2] = target: Fuc(a1-2)Gal(b1-3)GlcNAc(b1-3)GalNAc
# How it was run: as §1
# [3] = target: Fuc(a1-2)Gal(b1-4)GlcNAc(b1-2)Man(a1-3)[Fuc(a1-2)Gal(b1-4)GlcNAc(b1-2)Man(a1-6)]Man(b1-4)GlcNAc(b1-4)[Fuc(a1-6)]GlcNAc
# How it was run: as §1
# [4] = target: Fuc(a1-2)Gal(b1-4)GlcNAc6S
# How it was run: as §1
# [5] = target: Fuc(a1-2)[Gal(a1-3)]Gal(b1-3)GalNAc(b1-3)Gal(a1-4)Gal(b1-4)Glc
# How it was run: as §1
# [6] = target: Fuc(a1-2)[Gal(a1-3)]Gal(b1-3)GlcNAc(b1-6)GalNAc
# How it was run: as §1
# [7] = target: Fuc(a1-2)[Gal(a1-3)]Gal(b1-4)GlcNAc(b1-2)Man(a1-3)[Fuc(a1-2)[Gal(a1-3)]Gal(b1-4)GlcNAc(b1-2)Man(a1-6)]Man(b1-4)GlcNAc(b1-4)GlcNAc
# How it was run: as §1
# [8] = target: Fuc(a1-2)[Gal(a1-3)]Gal(b1-4)GlcNAc(b1-6)GalNAc
# How it was run: as §1
# [9] = target: Fuc(a1-2)[GalNAc(a1-3)]Gal(b1-3)GlcNAc
# How it was run: as §1
# [10] = target: Fuc(a1-2)[GalNAc(a1-3)]Gal(b1-4)GlcNAc(b1-2)Man(a1-3)[Fuc(a1-2)[GalNAc(a1-3)]Gal(b1-4)GlcNAc(b1-2)Man(a1-6)]Man(b1-4)GlcNAc(b1-4)GlcNAc
# How it was run: as §1
# [11] = target: Fuc(a1-2)[GalNAc(a1-3)]Gal(b1-4)[Fuc(a1-3)]GlcNAc(b1-3)GalNAc
# How it was run: as §1
# Fuc(a1-3)GlcNAc = target: Fuc(a1-3)GlcNAc
# How it was run: as §1
# [12] = target: Fuc(a1-3)[Gal(b1-4)]GlcNAc(b1-4)Gal(b1-4)[Fuc(a1-3)]GlcNAc
# How it was run: as §1
# [13] = target: Fuc(a1-3)[Gal(b1-4)]GlcNAc(b1-6)[Gal(b1-3)GlcNAc(b1-3)]Gal(b1-4)Glc
# How it was run: as §1
# Gal(a1-4)Gal(b1-4)GlcNAc = target: Gal(a1-4)Gal(b1-4)GlcNAc
# How it was run: as §1
# [14] = target: Gal(b1-3)Gal(b1-4)GlcNAc(b1-2)Man(a1-3)[Gal(b1-3)Gal(b1-4)GlcNAc(b1-2)Man(a1-6)]Man(b1-4)GlcNAc(b1-4)GlcNAc
# How it was run: as §1
# [15] = target: Gal(b1-3)GlcNAc(b1-3)Gal(b1-4)GlcNAc(b1-2)Man(a1-3)[Gal(b1-3)GlcNAc(b1-3)Gal(b1-4)GlcNAc(b1-2)Man(a1-6)]Man(b1-4)GlcNAc(b1-4)GlcNAc
# How it was run: as §1
# [16] = target: Gal(b1-3)[Fuc(a1-4)]GlcNAc(b1-6)GalNAc
# How it was run: as §1
# [17] = target: Gal(b1-3)[Neu5Ac(a2-6)]GalNAc
# How it was run: as §1
# [18] = target: Gal(b1-4)GlcNAc(b1-2)Man(a1-3)[Gal(b1-4)GlcNAc(b1-2)Man(a1-6)]Man(b1-4)GlcNAc(b1-4)GlcNAc
# How it was run: as §1
# [19] = target: Gal(b1-4)GlcNAc(b1-2)Man(a1-3)[Gal(b1-4)GlcNAc(b1-2)Man(a1-6)][Gal(b1-4)GlcNAc(b1-4)]Man(b1-4)GlcNAc(b1-4)[Fuc(a1-6)]GlcNAc
# How it was run: as §1
# [20] = target: Gal(b1-4)GlcNAc(b1-2)Man(a1-6)[Man(a1-3)]Man(b1-4)GlcNAc(b1-4)GlcNAc
# How it was run: as §1
# [21] = target: Gal(b1-4)GlcNAc(b1-2)[Gal(b1-4)GlcNAc(b1-4)]Man(a1-3)[Gal(b1-4)GlcNAc(b1-2)[Gal(b1-4)GlcNAc(b1-6)]Man(a1-6)]Man(b1-4)GlcNAc(b1-4)GlcNAc
# How it was run: as §1
# [22] = target: Gal(b1-4)GlcNAc(b1-2)[Gal(b1-4)GlcNAc(b1-6)]Man(a1-6)[GlcNAc(b1-4)][Gal(b1-4)GlcNAc(b1-2)Man(a1-3)]Man(b1-4)GlcNAc(b1-4)GlcNAc
# How it was run: as §1
# [23] = target: Gal(b1-4)GlcNAc(b1-3)Gal(b1-4)GlcNAc(b1-3)Gal(b1-4)GlcNAc(b1-3)Gal(b1-4)GlcNAc(b1-2)[Gal(b1-4)GlcNAc(b1-3)Gal(b1-4)GlcNAc(b1-3)Gal(b1-4)GlcNAc(b1-3)Gal(b1-4)GlcNAc(b1-6)]Man(a1-6)[Gal(b1-4)GlcNAc(b1-3)Gal(b1-4)GlcNAc(b1-3)Gal(b1-4)GlcNAc(b1-3)Gal(b1-4)GlcNAc(b1-2)Man(a1-3)]Man(b1-4)GlcNAc(b1-4)[Fuc(a1-6)]GlcNAc
# How it was run: as §1
# [24] = target: Gal(b1-4)GlcNAc(b1-3)Gal(b1-4)GlcNAc(b1-3)Gal(b1-4)GlcNAc(b1-3)Gal(b1-4)GlcNAc(b1-3)Gal(b1-4)GlcNAc(b1-2)Man(a1-3)[Gal(b1-4)GlcNAc(b1-3)Gal(b1-4)GlcNAc(b1-3)Gal(b1-4)GlcNAc(b1-3)Gal(b1-4)GlcNAc(b1-3)Gal(b1-4)GlcNAc(b1-2)Man(a1-6)]Man(b1-4)GlcNAc(b1-4)GlcNAc
# How it was run: as §1
# [25] = target: Gal(b1-4)GlcNAc(b1-3)Gal(b1-4)GlcNAc(b1-3)Gal(b1-4)GlcNAc(b1-3)Gal(b1-4)GlcNAc(b1-3)Gal(b1-4)GlcNAc(b1-2)Man(a1-3)[Gal(b1-4)GlcNAc(b1-3)Gal(b1-4)GlcNAc(b1-3)Gal(b1-4)GlcNAc(b1-3)Gal(b1-4)GlcNAc(b1-3)Gal(b1-4)GlcNAc(b1-2)Man(a1-6)]Man(b1-4)GlcNAc(b1-4)[Fuc(a1-6)]GlcNAc
# How it was run: as §1
binder,measurement,setting,value
B1,glycan array binding signal (z-score),[1],-0.317
same,glycan array binding signal (z-score),[2],-0.3
same,glycan array binding signal (z-score),[3],-0.322
same,glycan array binding signal (z-score),[4],0.06
same,glycan array binding signal (z-score),[5],-0.307
same,glycan array binding signal (z-score),[6],-0.233
same,glycan array binding signal (z-score),[7],0.9
same,glycan array binding signal (z-score),[8],-0.307
same,glycan array binding signal (z-score),[9],0.055
same,glycan array binding signal (z-score),[10],4.39
same,glycan array binding signal (z-score),[11],-0.288
same,glycan array binding signal (z-score),Fuc(a1-3)GlcNAc,-0.32
same,glycan array binding signal (z-score),[12],-0.303
same,glycan array binding signal (z-score),[13],-0.236
same,glycan array binding signal (z-score),Gal(a1-4)Gal(b1-4)GlcNAc,-0.299
same,glycan array binding signal (z-score),[14],6
same,glycan array binding signal (z-score),[15],4.53
same,glycan array binding signal (z-score),[16],-0.282
same,glycan array binding signal (z-score),[17],-0.315
same,glycan array binding signal (z-score),[18],2.94
same,glycan array binding signal (z-score),[19],-0.269
same,glycan array binding signal (z-score),[20],0.09
same,glycan array binding signal (z-score),[21],4.71
same,glycan array binding signal (z-score),[22],3.87
same,glycan array binding signal (z-score),[23],9.56
same,glycan array binding signal (z-score),[24],4.95
same,glycan array binding signal (z-score),[25],4.2
